The nature of experiment [1]: compounds altering circadian rhythm period length – cell-based, LOPAC library, luminescence reporter (AID 2774; call rule not given here;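 note: values are relative to mean of DMSO wells on each plate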). The settings on record: circadian reporter cells, at 7 µM, actives lie on both sides.
Experiment [2] relates to Hepatitis C virus NS3 helicase. The experiment in a line: blockers of NS3h binding to ssDNA – biochemical, fluorescence polarization, LOPAC1280 library, primary screen (AID 687035; in the data active = inhibition above about 37%). The settings on record: Purified HCV NS3 helicase, Cy5-dT15 ssDNA binding fluorescence polarization; stronger effect = higher value; concentration not given here. A general note: In fluorescence polarisation assays a small probe gives low polarisation when free and higher when bound to something large.

Experiment [3] is described as follows: compounds altering Cy5-DNA-NS3h complex signal – biochemical, LOPAC1280, artefact control for HCV NS3 helicase inhibitor project (AID 687037; call rule not given here). The settings on record: Cy5-DNA-NS3h complex fluorescence interference counterscreen. (Counterscreens check selectivity or assay interference.)
The nature of experiment [4]: EMT-state selective cytotoxicity in co-culture – imaging, PC-3E GFP, TEM4-18 mCherry, primary screen (AID 1345086;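 active = compounds killing one labelled cell type while sparing the other, by normalised counts and ratio limits, not self-fluorescent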;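 for all read-outs here: cells exposed to compound for 72 h before imaging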;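 for red/green cell ratio (normalised): normalised mesenchymal count divided by normalised epithelial count so high means epithelial killing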). The settings on record: PC-3E GFP / TEM4-18 mCherry co-culture, imaging cell counts, at 1 µM; for red/green cell ratio (normalised): actives lie on both sides, counts scaled to control wells, 1 = unselective.
A short description of experiment [5]: viability loss with induced miR-34 in A549 – imaging, A549 dox-inducible miR-34, nuclei and caspase counts, primary screen (AID 1347080). The settings on record: A549 miR-34 inducible, Hoechst nuclei count, 48 h.
Experiment [6] can be described thus: blockers of cellular phospholipid synthesis – cell-based, LOPAC library, screen 4, primary screen (AID 1347384; call rule not given here). The settings on record: animal cells, phospholipid biosynthesis inhibition screen; at 10 µM.
Experiment [7] has as its target Mitogen-activated protein kinase 7 (Homo sapiens) (UniProt Q13164). The experiment can be described thus: Gal4-ERK5 driven luciferase induction – cell-based, HTS, primary screen (AID 1508626;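 active = luciferase signal above three times the same-plate solvent-only control wells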;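 note: luciferase driven by Gal4-ERK5 fusion binding five Gal4 sites before minimal TATA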). The settings on record: HeLa Gal4-ERK5 transactivation, 18 h, at 5 µM, stronger effect = higher value.
A short description of experiment [8]: galactose survival enhancers in mitochondrial complex I cybrids – cell-based, galactose medium, ATP luminescence, primary screen (AID 1645843;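 active = z-score of at least 1.8 in each of two replicates, scored against plate mean and spread of sample wells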;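 note: positive z means more ATP and so rescue of galactose-driven cybrid death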). The settings on record: complex I mutant cybrid cells, 72 h, stronger effect = higher value.
A short description of experiment [9]: MELAS cybrid and Rieske KO viability enhancers – cell-based, MELAS cybrids, Rieske KO mouse fibroblasts, CellTiter-Glo, primary screen (AID 1508586;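 active = mean z-score across replicates of 1.96 or higher in either the MELAS or the Rieske mutant cell line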;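 note: z relative to plate mean and SD of compound and empty wells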). The settings on record: low glucose. (In general: In ATP-based viability assays light output follows the ATP content of the culture.)
In experiment [10] the target is NAD(+) hydrolase SARM1 (Homo sapiens) (UniProt Q6SZW1). The experiment can be described thus: blocking NAD cleavage by SARM1 SAM-TIR – cell lysate, NAD-Glo luminescence (AID 1508614;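 active = compound whose remaining NAD level is above about 45 nM, limit read from the data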;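 note: higher remaining NAD means stronger inhibition of SARM1 NADase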). The settings on record: SAM-TIR HEK293T lysate NADase, at 1 µM, stronger effect = higher value.
Experiment [11] in a line: P. berghei load reduction in hepatocytes – cell-based, HepG2, luciferase luminescence, HepG2 viability, primary screen (AID 624349; in the data active = parasite load remaining mostly below about 12%, no sharp cut-off; inactive = mostly above about 10%;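 note: 100% = mean of DMSO negative control wells on the same plate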). The settings on record: P. berghei liver stage in HepG2, luciferase luminescence, concentration not given here; parasite load remaining: stronger effect = lower value; viability: measured here: HepG2 viability without parasites.
[12] abbreviates: measured here: epithelial PC-3E GFP cell survival.
The mark [13] stands for this setting: measured here: mesenchymal TEM4-18 mCherry cell survival.
[14] abbreviates: stronger effect = lower value, cell number ratio, induced over uninduced.
Where [15] appears, read: measured here: relative caspase fold change +Dox/-Dox.
Where [16] appears, read: measured here: total cells with miR-34 induction, stronger effect = lower value.
Setting [17] is: measured here: total cells without miR-34 induction.
[18] abbreviates: MELAS cybrid survival, CellTiter-Glo 48 h, stronger effect = higher value.
The mark [19] stands for this setting: Rieske KO mouse fibroblast survival, CellTiter-Glo 72 h.

Broadly, the inhibition is the change of the read-out against control, counted positive when it falls. By viability is commonly meant a per cent measure of how many cells are alive, often set against a control.

Values joined by “and” are separate entries in the source; they are usually repeats but may differ in a detail not shown here. Identical values can stand only once. Active and inactive are the calls of the source.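 Rule for the calls, unless noted: active = compounds whose cell count with miR-34 switched on is under 0.7 times the count with it off; inactive = the rest.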

Sequence of NAD(+) hydrolase SARM1 (Homo sapiens) (Q6SZW1 whole entry, looked up): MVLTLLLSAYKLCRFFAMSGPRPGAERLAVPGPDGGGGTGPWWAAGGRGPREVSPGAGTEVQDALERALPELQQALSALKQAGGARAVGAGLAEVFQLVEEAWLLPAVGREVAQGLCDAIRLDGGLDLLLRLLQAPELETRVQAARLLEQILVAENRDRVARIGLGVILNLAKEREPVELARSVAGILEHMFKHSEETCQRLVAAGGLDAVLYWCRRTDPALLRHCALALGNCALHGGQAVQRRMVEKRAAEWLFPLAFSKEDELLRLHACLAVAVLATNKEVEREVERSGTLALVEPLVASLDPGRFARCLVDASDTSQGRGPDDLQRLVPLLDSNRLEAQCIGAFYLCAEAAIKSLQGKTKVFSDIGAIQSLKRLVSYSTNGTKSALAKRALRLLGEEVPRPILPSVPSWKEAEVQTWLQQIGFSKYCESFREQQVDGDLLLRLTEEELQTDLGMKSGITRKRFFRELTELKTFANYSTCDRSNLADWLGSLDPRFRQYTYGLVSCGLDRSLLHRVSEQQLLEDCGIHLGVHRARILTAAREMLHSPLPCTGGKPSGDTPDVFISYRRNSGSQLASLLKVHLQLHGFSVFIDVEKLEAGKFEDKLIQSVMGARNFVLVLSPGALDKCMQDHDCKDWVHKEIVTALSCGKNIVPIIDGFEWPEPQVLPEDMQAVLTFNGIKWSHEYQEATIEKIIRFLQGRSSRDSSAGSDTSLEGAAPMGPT
Sequence of Mitogen-activated protein kinase 7 (Homo sapiens) (Q13164 whole entry, looked up, the tested form may be a part): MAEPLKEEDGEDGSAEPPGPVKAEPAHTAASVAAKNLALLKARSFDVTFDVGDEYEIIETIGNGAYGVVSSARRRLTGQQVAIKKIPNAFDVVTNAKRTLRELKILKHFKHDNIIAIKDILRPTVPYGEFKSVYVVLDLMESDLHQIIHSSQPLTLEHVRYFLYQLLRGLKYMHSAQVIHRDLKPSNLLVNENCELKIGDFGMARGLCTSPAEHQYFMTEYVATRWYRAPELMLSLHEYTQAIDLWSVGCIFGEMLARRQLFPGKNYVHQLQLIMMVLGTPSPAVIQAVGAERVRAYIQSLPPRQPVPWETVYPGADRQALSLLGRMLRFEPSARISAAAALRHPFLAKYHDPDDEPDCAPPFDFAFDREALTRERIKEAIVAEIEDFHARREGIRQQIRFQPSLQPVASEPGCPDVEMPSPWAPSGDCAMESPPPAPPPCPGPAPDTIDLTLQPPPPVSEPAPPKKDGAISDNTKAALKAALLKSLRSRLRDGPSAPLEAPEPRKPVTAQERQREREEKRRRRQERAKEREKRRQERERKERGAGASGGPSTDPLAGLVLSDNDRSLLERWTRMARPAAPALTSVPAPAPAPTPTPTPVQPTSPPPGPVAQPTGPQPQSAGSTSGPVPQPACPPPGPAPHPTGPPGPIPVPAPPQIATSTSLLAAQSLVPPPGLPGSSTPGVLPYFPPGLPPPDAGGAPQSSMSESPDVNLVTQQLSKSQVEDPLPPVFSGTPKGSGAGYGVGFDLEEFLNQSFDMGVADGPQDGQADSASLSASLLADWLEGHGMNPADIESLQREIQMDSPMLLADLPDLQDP

Take `CCCCC[C@H](CC(=O)NO)C(=O)N[C@H](C(=O)N1CCC[C@H]1CO)C(C)C`: the period change in experiment [1] is -0.03 h (inactive). Besides, in experiment [2], the inhibition was 0% (inactive). In addition, the fluorescence ratio (interference) in [3] is 1.1 (inactive). In [4], the red/green cell ratio (normalised) is 0.91 (inactive). In addition, the normalised cell number in experiment [4] (setting [12]) was 1.02; in [4] (setting [13]), 0.93. Further, the fold change in experiment [5] (setting [14]) is 2.17 (inactive); in experiment [5] (setting [15]), 1.05. For the same molecule, the cell count in [5] (setting [16]) came out at 6800; in experiment [5] (setting [17]), 3130. Moreover, the molecule was classed as inactive in experiment [6]. In [7], the luciferase signal was 192 AU (inactive). For the same molecule, in experiment [8], the z-score is 2.42 (inactive).
As to `CC1(C)C2CCC1(CS(=O)(=O)O)C(=O)/C2=C\c1ccc(/C=C2\C(=O)C3(CS(=O)(=O)O)CCC2C3(C)C)cc1`, in experiment [4], the red/green cell ratio (normalised) is 0.78 (inactive). Also, the normalised cell number in [4] (setting [12]) came to 1.44; in experiment [4] (setting [13]), 1.12. Moreover, the fold change in experiment [5] (setting [14]) is 0.905 (inactive); in [5] (setting [15]) it was 1.03. The results for the cell count in [5] (setting [16]) and in [5] (setting [17]) were 8090 and 8940, respectively.
`CN(C)CC(c1ccc(O)cc1)C1(O)CCCCC1` (configuration not stated): the red/green cell ratio (normalised) in experiment [4] was 1 (inactive). Further, the normalised cell number in [4] (setting [12]) and in [4] (setting [13]) was 0.79 each time. The fold change in [5] (setting [14]) is 0.982 (inactive) and 0.891 (inactive) and 0.889 (inactive); in experiment [5] (setting [15]), 0.639 and 1.05 and 1.37. The cell count is 9600 and 8680 in experiment [5] (setting [16]); 9780 and 9740 and 9750 in experiment [5] (setting [17]). Besides, the z-score in experiment [9] (setting [18]) is -0.237 (inactive) and -0.203 (inactive); in [9] (setting [19]), -0.123 and -0.139. The remaining NAD in experiment [10] is 10 nM (inactive).
With `CC(C)Cc1ccc([C@H](C)C(=O)O)cc1`, the period change in experiment [1] is -0.055 h (inactive). Also, the parasite load remaining in experiment [11] was 89.2% (inactive). In experiment [11], the viability amounted to 95.1%. Moreover, in experiment [2], the inhibition is -6% (inactive). Also, the fluorescence ratio (interference) in experiment [3] was 0.9 (inactive). Moreover, the red/green cell ratio (normalised) in experiment [4] is 0.85 (inactive). Also, the normalised cell number in [4] (setting [12]) turned out to be 0.93; in experiment [4] (setting [13]) it was 0.79. Moreover, the fold change was 1.1 (inactive) and 0.885 (inactive) in experiment [5] (setting [14]); 1.11 and 1.2 in experiment [5] (setting [15]). Besides, the cell count in experiment [5] (setting [16]) was 10400 and 9190; in experiment [5] (setting [17]) it was 9420 and 10400. Further, the molecule was called inactive in experiment [6]. Also, the z-score in experiment [9] (setting [18]) was 0.343 (inactive); in experiment [9] (setting [19]) it was -0.398; in [8], 0.53 (inactive). Moreover, in [10], the remaining NAD was 26 nM (inactive).
Consider `C[C@@H]1CC2C3CCC4=CC(=O)C=C[C@]4(C)[C@@]3(F)[C@@H](O)C[C@]2(C)[C@@]1(O)C(=O)CO` (some centres not stated), for which the parasite load remaining in [11] is 152% (inactive) and 64.1% (inactive). Also, in experiment [11], the viability was 77.2% and 87.1%. For the same molecule, the red/green cell ratio (normalised) in experiment [4] was 1.24 (inactive). Moreover, the normalised cell number in experiment [4] (setting [12]) was determined as 1.34; in experiment [4] (setting [13]), 1.66. For the same molecule, the fold change in experiment [5] (setting [14]) is 0.825 (inactive); in experiment [5] (setting [15]), 2.2. Moreover, the cell count in experiment [5] (setting [16]) came out at 7310; in experiment [5] (setting [17]) it was 8850.
On to `COc1cc(O)cc(C(=O)c2ccccc2)c1S(=O)(=O)O`, for which the red/green cell ratio (normalised) in experiment [4] was 1 (inactive). In addition, the normalised cell number came out at 1.17 in experiment [4] (setting [12]) and 1.18 in experiment [4] (setting [13]). The fold change was 0.973 (inactive) in [5] (setting [14]) and 0.886 in experiment [5] (setting [15]). For the same molecule, the cell count was 9730 in experiment [5] (setting [16]) and 10000 in [5] (setting [17]).
For the molecule `CO[C@@]12[C@@H]3NC3CN1C1=C(C(=O)C(N)=C(C)C1=O)[C@@H]2COC(N)=O` (some centres not stated), the parasite load remaining in experiment [11] was 0.12% (inactive). The molecule also registered a viability in [11] of 22.5%. In addition, in experiment [4], the red/green cell ratio (normalised) is 1.09 (inactive). Besides, the normalised cell number stood at 1.03 in experiment [4] (setting [12]) and 1.13 in experiment [4] (setting [13]). Moreover, the fold change in experiment [5] (setting [14]) is 0.986 (inactive); in experiment [5] (setting [15]), 0.958. The values for the cell count in [5] (setting [16]) and in experiment [5] (setting [17]) were 1840 and 1870, respectively.

The record behind these values is PubChem BioAssay.
